Source: PubChem BioAssay AID492999 (Johns Hopkins Ion Channel Center, 2010)
Hit rate of the full screen: of about 1,700 compounds, about 1,100 (65%) were called active.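 The calls were made as follows: active = duplicate-averaged calcium response above the buffer-only control mean plus 5 SD of those controls; inactive = the rest.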 The set was probably picked from earlier hits. Not all results are given here.

Experiment: increase of M3R-evoked calcium signal – cell-based, validation screen, HEK293 M3R/RGS4, calcium flux, RGS4 inhibitor project (AID 492999);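 as to Calcium response: integrated fluorescence ratio F max minus min over baseline F0; higher response in RGS4-induced cells means RGS4 inhibition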
Conditions: HEK293 M3R/RGS4, carbachol calcium Fluo-4 fluorescence, at 10 µM, carbachol added at its EC20; active compounds read high, 0 = buffer wells, 100 = carbachol control

Calcium response, inactive:
COc1ccc(/C(O)=C2/C(=O)C(=O)N(c3nc(C)c(C)s3)C2c2ccco2)cc1 (centres undefined)
Cc1ccc(S/C(=N\S(=O)(=O)c2ccc(Cl)cc2)c2ccccc2)cc1
Cc1ccc(NC(=O)c2c(NC(=O)CCC(=O)O)sc3c2CCCCC3)cc1
CCC(c1nnnn1Cc1ccco1)N(Cc1cc2cc(OC)ccc2[nH]c1=O)C1CCCCC1 (centres undefined)
O=C(Nc1ccc(Cl)cc1)OCc1cc(-c2ccccc2)on1
COCCCNC(=S)N(CCN(C)C)Cc1cc2cc3c(cc2[nH]c1=O)OCCO3
O=C(COC(=O)c1cccc(Br)c1)Nc1cccc2c1C(=O)c1ccccc1C2=O
COc1ccc(OC)c(S(=O)(=O)N2CCCC(C(=O)N3CCC(C(N)=O)CC3)C2)c1 (centres undefined)
CCOC(=O)[C@@H]1[C@H]2COc3ccc(Br)cc3[C@H]2N2C(=O)N(c3ccc(Cl)cc3)C(=O)[C@@]12C
CCOc1ccc(/C=N/NC(=O)CSc2ccccn2)cc1O
O=C(Nc1ccccc1)OCc1cc(-c2ccc(Cl)cc2)on1
Cc1nc(Nc2ccc(S(=O)(=O)N3CCCC3)cc2)c2nnn(Cc3ccccc3)c2n1
CCc1ccc(C2C(C#N)=C(N)N(N3CCOCC3)C3=C2C(=O)CC(C)(C)C3)s1 (centres undefined)
COc1ccc(/C=C/C(=O)c2ccc(OC)cc2O)cc1
CCOc1ccc(NC(=O)C/C(C)=N/NC(=O)Cc2cccs2)cc1
CCc1nnc(NS(=O)(=O)c2ccc(N=Cc3c(C)[nH]n(-c4ccc(C)cc4)c3=O)cc2)s1
O=C(NCCCc1ccccc1)C1CCC(CNc2c(N3CCCCC3)c(=O)c2=O)CC1 (centres undefined)
Cc1nn(C(C)C(=O)N2CCOCC2)c(=O)c2nn(-c3ccccc3)c(C)c12 (centres undefined)
COC(=O)C1CCN(C(=O)c2cc(=O)[nH]c3ccccc23)CC1
Cc1ccc(Nc2nc(N)nc(CN3CCN(Cc4ccccc4)CC3)n2)cc1Cl
O=C(O)c1ccc2c(=O)n3c(nc2c1)/C(=C/c1ccc(Cl)c([N+](=O)[O-])c1)CC3
COc1cc(/C=C2/SC(=S)N(Cc3ccccc3)C2=O)cc(OC)c1O
Cc1nn2c(=O)cc(COC(=O)c3ccc(NC(=O)C(C)(C)C)cc3)nc2s1
CCn1c(O)c(N=NC2=NC(=O)CS2)c2cc(C)ccc21
CC(C)Cc1nc(Nc2ccc(S(=O)(=O)N3CCCC3)cc2)c2nnn(Cc3ccccc3)c2n1
Cn1c(-c2ccco2)nc2cc3ccccc3cc21
O=S(=O)(Nc1nccs1)c1ccc2c(c1)OCCO2
Cc1ccc(SC(CC(=O)c2ccc(C(C)(C)C)cc2)C(=O)O)cc1 (centres undefined)
O=[N+]([O-])c1c(NCCO)cc(Sc2nc3ccccc3s2)c2nonc12
COc1ccc(NCc2nnc(SCc3ccccc3)n2-c2ccc(OC)cc2)cc1

Calcium response, active:
Oc1ccc(-c2[nH]ncc2-c2nc3ccccc3s2)c(O)c1 12%
COc1ccc(S(=O)(=O)Nc2ccc(O)c(Sc3nc4ccccc4s3)c2)cc1 23%
O=C1NC(c2ccc(-c3ccccc3[N+](=O)[O-])o2)C(C(=O)c2ccc(Cl)cc2)C(O)(C(F)(F)F)N1 (centres undefined) 18.5%
CCCCOC(=O)CNc1nnc(SCC(=O)OCC)[nH]c1=O 63.5%
O=C1Nc2ccc(Br)cc2/C1=N/N=C/C1=C(N2CCOCC2)C(=C\c2ccccc2)/CC1 18.5%
C[C@H](NC(=O)c1nc[nH]c1C(=O)NCC(=O)OC(C)(C)C)c1ccccc1 13%
Cc1ccc(C)c(Cn2nnc3c(=O)[nH]c(C(=O)Nc4ccc(F)cc4)nc32)c1 56.5%
C=CCOc1ccc(/C=C2/C(=O)ON=C2C)cc1OCC 14.5%
COc1ccc(C(C[N+](=O)[O-])n2nc(C)cc2C)cc1 (centres undefined) 10%
Nc1cccc(-c2cc(-c3ccccc3)nc(-c3cccc(N)c3)n2)c1 13.5%
CCOC(=O)C1=NN(c2ccc(Cl)cc2)/C(=C/C2=NCCc3cc(OC)c(OC)cc32)S1 10.5%
c1ccc(C[C@H]2CNCCN2CCC23CC4CC(CC(C4)C2)C3)cc1 26.5%
CCOC(=O)C1CCN(C(c2cc3cc(C)cc(C)c3[nH]c2=O)c2nnnn2C2CCCCC2)CC1 (centres undefined) 18%
CNCC(O)c1ccc(O)c(O)c1 (centres undefined) 21.5%
O=C(O)c1ccc2c(c1)C(=O)N(c1ccc(/C=C/C(=O)c3ccccc3)cc1)C2=O 93%
C=CCSc1nc2c(c(=O)[nH]1)C(C(C)C)C(C#N)=C(N)O2 (centres undefined) 26%
COc1cc(/C=C2/C(=O)NN(c3cccc(Cl)c3)C2=O)cc(Br)c1O 30.5%
O=C(O)C(c1ccccc1)N1C(=O)/C(=C\c2ccc(-c3cccc(Cl)c3)o2)SC1=S (centres undefined) 13.5%
CCCCC1S/C(=N/N=C/c2cccs2)NC1=O (centres undefined) 18%
Cc1ccsc1/C=N/n1c(=S)[nH]nc(C)c1=O 22.5%
COc1cc(Br)cc(/C=N/c2ncn[nH]2)c1O 8%
Cc1cc(-c2n[nH]c(=S)n2/N=C/C(Br)=C/c2ccccc2)n[nH]1 18%
CC(C)c1nc(SCC(=O)Nc2cccc(C(=O)O)c2)c2c3c(sc2n1)CCCC3 27.5%
COc1ccccc1C1C(C#N)=C(N)Oc2c1c(-c1ccccc1)nn2-c1ccccc1 (centres undefined) 34.5%
O=C1c2ccccc2NC(c2ccc(-c3cccc(Cl)c3)o2)N1O (centres undefined) 24.5%
Cc1ccc(Sc2cc(N3CCOCC3)nc(-c3ccccc3)n2)cc1 28%
O=[N+]([O-])/C=C/c1ccc2c(ccn2Cc2ccccc2)c1 56.5%
O=C(/C=C/c1ccc(Cl)c([N+](=O)[O-])c1)c1cccnc1 9%
O=C(CCN1CCc2ccccc2C(O)(c2ccccc2)C1)c1ccc2c(c1)OCCO2 (centres undefined) 100%
Cc1nc(-c2ccccc2)sc1C(=O)/C=C/c1ccccc1 10%
CNc1nc(Nc2ccc(C)c(Cl)c2)nc(N)c1[N+](=O)[O-] 6%
Nc1ccccc1SC(C[N+](=O)[O-])c1ccccc1 (centres undefined) 38.5%
Cc1cc(C)nc(S/C=C/C(=O)c2ccccc2)n1 19.5%
C#CCOc1ccc(/C=C2/C(=O)NN(c3ccccc3)C2=O)cc1OC 9%
O=C(/C=C/Sc1ncn[nH]1)c1ccc(Cl)cc1 45.5%
COc1ccc(-c2csc(Nc3ccc(O)cc3)n2)cc1 10%
Cc1c(NC(=O)c2coc(=O)c(Br)c2)c(=O)n(-c2ccccc2)n1C 24.5%
COc1cc2c(cc1O)C(SC)=NC(C)(C)C2 26.5%
Oc1ccc(/C=N/Nc2ccc(C(F)(F)F)cn2)cc1O 16.5%
O=C(/C=C/c1ccc(Cl)c([N+](=O)[O-])c1)c1ccc(O)cc1 22%
Brc1ccc(-c2csc(N/N=C/c3cccnc3)n2)cc1 7.5%
C1=C(N2CCOCC2)/C(=C/c2nc3ccccc3[nH]2)CC1 49%
CC(=O)Nc1ccc(S(=O)(=O)Nc2nc(-c3ccc(C(C)(C)C)cc3)cs2)cc1 19.5%
C#CCOc1ccc(/C=C2/C(=O)ON=C2C)cc1OCC 16%
Cc1ccc(/C=C2\CCn3c2nc2cc(C(=O)O)ccc2c3=O)c(C)c1 52%
C=C(C)C(=O)O[C@H]1C/C(C)=C\C(=O)/C=C(\C)[C@H](O)[C@@H]2OC(=O)C(=C)[C@@H]21 26.5%
CCc1ccc2oc(-c3ccc(N)cc3)nc2c1 17%
COC(=O)Cn1cc(/C=C/[N+](=O)[O-])c2ccccc21 33.5%
CS(=O)(=O)N(CC(O)Cn1c2ccccc2c2ccccc21)c1cccc2ccccc12 (centres undefined) 14.5%
